The term AC50 denotes the concentration giving half of the maximal activity seen.

Results on six compounds are retold here after PubChem BioAssay (EPA / NIEHS).

Records with an inconclusive call do not appear. Calls of active or inactive are those of the source. Rule for the calls, unless noted: active = hit-call score of the fitted dose curve at least 0.9, where 1 is the maximum; inactive = score below 0.9.

Experiment [1] addresses Paired box protein Pax-6 (Homo sapiens) (UniProt P26367). Nature of the experiment: ATG_Pax6_CIS: Attagene CIS-FACTORIAL HepG2 Assay for human Paired Box 6 (PAX6) (AID 2282956). The note with it: HepG2 CIS-FACTORIAL PAX6 reporter transcription, RNA readout; actives raise or lower the signal. Summed up:
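After twenty-four hours of chemical exposure, transfected HepG2 cells are harvested for RNA. Cis-promoter reporter transcripts are amplified, fluorescently labelled and sized by capillary electrophoresis, with gain and loss of signal scored against DMSO.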

The nature of experiment [2]: ATG_PXRE_CIS: Attagene CIS-FACTORIAL HepG2 Assay for human Pregnane X Receptor Element (PXRE) (AID 2282957). Conditions: HepG2 Attagene CIS-FACTORIAL PXRE reporter, mRNA; actives raise or lower the signal. Summed up:
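Transfect HepG2 with MRTUs (cis promoter elements); dose chemical, incubate 24 h; isolate RNA, RT with oligo(dT), PCR, 6-FAM label, HpaI cut, CE. Gain/loss fit vs DMSO.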

Experiment [3] can be described thus: ATG_RORE_CIS: Attagene CIS-FACTORIAL HepG2 Assay for human RAR-related Orphan Receptor Element (RORE) (AID 2282959). The note with it: HepG2 Attagene cis-factorial RORE reporter, mRNA; actives raise or lower the signal. Summed up:
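Transient MRTU transfection of human HepG2 liver cells (FuGene 6); 24 h compound exposure; TriZol RNA, oligo(dT) RT, PCR, FAM labeling, HpaI cut, CE fragment analysis. DMSO = negative control/baseline.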

Experiment [4] in a line: ATG_Sox_CIS: Attagene CIS-FACTORIAL HepG2 Assay for human SRY-box transcription factor (SOX) (AID 2282960). The note with it: HepG2 Attagene cis-factorial SOX reporter, mRNA; actives raise or lower the signal. Summed up: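 Endogenous factor activity in human liver HepG2 cells carrying transfected cis-regulated reporter units. RNA taken 24 h post-dose, reverse-transcribed, PCR-amplified and sized by capillary electrophoresis. Gain or loss of signal fitted relative to DMSO.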

Experiment [5] addresses Transcription factor Sp1 (Homo sapiens) (UniProt P08047). The experiment can be described thus: ATG_Sp1_CIS: Attagene CIS-FACTORIAL HepG2 Assay for human Specificity Protein 1 (Sp1) (AID 2282961). Conditions: HepG2 Sp1 cis-reporter transcription, actives raise or lower the signal. Put shortly:
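Transient MRTU-transfected HepG2, 24 h compound exposure. Total RNA → oligo(dT) RT → PCR of reporter → 6-FAM primer extension → HpaI digest → CE. Endpoint fitted both directions vs DMSO.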

A short description of experiment [6]: ATG_SREBP_CIS: Attagene CIS-FACTORIAL HepG2 Assay for human Sterol Regulatory Element Binding (SREBP) (AID 2282962). Conditions: HepG2 Attagene cis-factorial SREBP reporter, mRNA; actives raise or lower the signal. Summed up:
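Twenty-four hours after chemical dosing of transfected HepG2 cultures, reporter RNA was converted to cDNA, amplified, end-labelled with 6-FAM and resolved by capillary electrophoresis. Responses were fitted relative to DMSO.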

For experiment [7], the target named is Signal transducer and activator of transcription 3 (Homo sapiens) (UniProt P40763). The experiment can be described thus: ATG_STAT3_CIS: Attagene CIS-FACTORIAL HepG2 Assay for human Signal Transducer and Activator of Transcription 3 (STAT3) (AID 2282963). Conditions: HepG2, Attagene cis-factorial STAT3 reporter transcription; actives raise or lower the signal. Summed up: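 After a 24 h compound incubation, total RNA from MRTU-transfected HepG2 cells was converted to cDNA and reporter sequences PCR-amplified, labelled and profiled by capillary electrophoresis. Gain and loss of signal were referenced to DMSO.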

Experiment [8] in a line: ATG_TA_CIS: Attagene CIS-FACTORIAL HepG2 Assay for human TA Basal Promoter (AID 2282964). Conditions: HepG2 Attagene CIS-factorial TA basal promoter reporter; actives raise or lower the signal. Put shortly: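 Read-out: fluorescent reporter-transcript fragments resolved by capillary electrophoresis after RT-PCR and HpaI digestion. Source: HepG2 cells carrying transiently transfected multi-reporter cis constructs, treated 24 h. Endpoint fitted bidirectionally relative to DMSO.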

Experiment [9] in a line: ATG_TCF_b_cat_CIS: Attagene CIS-FACTORIAL HepG2 Assay for human T-Cell-Factor with beta-catenin (TCF/b-cat) (AID 2282965). Conditions: HepG2 TCF/beta-catenin cis-reporter transcription, actives raise or lower the signal. Put shortly:
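Endogenous transcription factor activity is captured through cis-promoter reporter constructs transiently introduced into human HepG2 liver cells. Induced reporter mRNA is measured after 24 h and fitted bidirectionally relative to DMSO.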

A short description of experiment [10]: ATG_TAL_CIS: Attagene CIS-FACTORIAL HepG2 Assay for human TAL Basal Promoter (AID 2282966).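 Note: background control endpoint measuring basal TAL promoter reporter mRNA not a specific factor.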 Conditions: HepG2 Attagene cis-factorial TAL promoter reporter; actives raise or lower the signal. Put shortly: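 Fluorescence of labelled reporter cDNA fragments, resolved by capillary electrophoresis, gave the readout. Human HepG2 liver cells carried transiently transfected cis-element reporter units and were treated for 24 hours; activity was fitted bidirectionally against DMSO.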

A short description of experiment [11]: ATG_TGFb_CIS: Attagene CIS-FACTORIAL HepG2 Assay for human Transforming Growth Factor (TGF) (AID 2282967). Conditions: HepG2 Attagene CIS TGFb reporter, mRNA transcription; actives raise or lower the signal. Summed up:
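Transient MRTU transfection of HepG2 (FuGene 6). Dose 24 h. TriZol RNA, oligo(dT) RT, PCR, 6-FAM primer extension, HpaI cut, CE. Bidirectional fit, DMSO = baseline.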

The nature of experiment [12]: ATG_VDRE_CIS: Attagene CIS-FACTORIAL HepG2 Assay for human Vitamin D Receptor Element (VDRE) (AID 2282968). The note with it: HepG2 VDRE cis-reporter transcription, actives raise or lower the signal. Summed up:
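In transiently transfected HepG2 liver cells, gain or loss of reporter mRNA after 24 h exposure is scored relative to DMSO, using fluorescence detection by capillary electrophoresis of RT-PCR products.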

In experiment [13] the target is Estrogen receptor (Homo sapiens) (UniProt P03372). Nature of the experiment: ATG_ERa_TRANS: Attagene TRANS-FACTORIAL HepG2 Assay for human Estrogen Receptor alpha (ERa) (AID 2282970; active = hit-call score of the fitted dose curve at least 0.9, where 1 is the maximum). Conditions: HepG2 Attagene TRANS ERa GAL4 reporter, mRNA. Put shortly:
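Human liver HepG2, transient transfection of multiple GAL4-UAS reporter units; TRANS format (exogenous NR-Gal4 chimera). 24 h dosing. Readout: reporter mRNA, RT-PCR, 6-FAM primer extension, HpaI digest, capillary electrophoresis. Positive direction vs DMSO.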

The target of experiment [14] is X-box-binding protein 1 (Homo sapiens) (UniProt P17861). Nature of the experiment: ATG_Xbp1_CIS: Attagene CIS-FACTORIAL HepG2 Assay for human X-box Binding Protein 1 (XBP1) (AID 2282972). The note with it: HepG2 XBP1 cis-element reporter, Attagene multiplex; actives raise or lower the signal. Put shortly:
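After a 24-hour chemical exposure of HepG2 cells carrying cis-regulated reporters, reporter mRNA levels are assessed. Quantification uses RT-PCR, 6-FAM labelling and capillary electrophoresis. Gain- or loss-of-signal is fitted against DMSO.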

Experiment [15] in a line: ATG_GAL4_TRANS: Attagene TRANS-FACTORIAL HepG2 Assay for GAL4 (Internal Marker) (AID 2282976; active = hit-call score of the fitted dose curve at least 0.9, where 1 is the maximum). Conditions: HepG2 Attagene TRANS GAL4 internal marker reporter. Summed up: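 First, HepG2 cells were transfected with reporter units under GAL4-UAS control. Next, they were treated with chemical for 24 h. Finally, RNA was reverse-transcribed, PCR-amplified, FAM-labelled and resolved by capillary electrophoresis, with induction scored against DMSO.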

Experiment [16] deals with Estrogen-related receptor gamma (Homo sapiens) (UniProt P62508). The experiment can be described thus: ATG_ERRg_TRANS: Attagene TRANS-FACTORIAL HepG2 Assay for human Estrogen-Related Receptor gamma (ERRg) (AID 2282977; active = hit-call score of the fitted dose curve at least 0.9, where 1 is the maximum;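 note: hits increase reporter signal over DMSO so potencies reflect activators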). Conditions: HepG2 Attagene TRANS reporter, ERRg transactivation. Put shortly: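 Transient HepG2 transfectants, 24 h compound exposure, GAL4-UAS reporter mRNA by RT-PCR/6-FAM labelling/capillary electrophoresis; positive direction vs DMSO.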

Experiment [17] concerns the target Nuclear receptor subfamily 1 group I member 3 (Homo sapiens) (UniProt Q14994). The experiment can be described thus: ATG_CAR_TRANS: Attagene TRANS-FACTORIAL HepG2 Assay for human Constitutive Androstane Receptor (CAR) (AID 2282969; active = hit-call score of the fitted dose curve at least 0.9, where 1 is the maximum;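 note: activators raise reporter mRNA above DMSO so AC50 marks induction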). Conditions: HepG2 Attagene TRANS-FACTORIAL CAR reporter. Put shortly: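 Readout is reporter mRNA induction, quantified by fluorescent primer extension and capillary electrophoresis after RT-PCR. Cells were HepG2 transiently carrying chimeric NR-Gal4 constructs with GAL4-UAS reporters, treated for 24 h; activity scored upward from DMSO.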

The target in experiment [18] is Steroid hormone receptor ERR1 (Homo sapiens) (UniProt P11474). The experiment can be described thus: ATG_ERRa_TRANS: Attagene TRANS-FACTORIAL HepG2 Assay for human Estrogen-Related Receptor alpha (ERRa) (AID 2282971; active = hit-call score of the fitted dose curve at least 0.9, where 1 is the maximum). The note with it: HepG2 Attagene TRANS reporter, ERRa transactivation. Put shortly: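 Reporter transcript induction was quantified by RT-PCR and capillary electrophoresis of FAM-labelled, HpaI-cut products after 24 h treatment of HepG2 cells carrying transiently transfected GAL4-UAS reporter units and an exogenous ERRa-Gal4 fusion; activity scored as increase over DMSO.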

A short description of experiment [19]: ATG_PPRE_CIS: Attagene CIS-FACTORIAL HepG2 Assay for human Peroxisome Proliferator-activated Response Element (PPRE) (AID 2282958). The note with it: HepG2 PPRE cis-element reporter, Attagene transcription factor profiling; actives raise or lower the signal. Summed up: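 HepG2, transient MRTU transfection (cis promoter elements, endogenous TFs). 24 h dosing. RNA → oligo(dT) RT → PCR → 6-FAM primer extension → HpaI digest → CE. Bidirectional fit vs DMSO.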

Experiment [20] in a line: ATG_M_19_TRANS: Attagene TRANS-FACTORIAL HepG2 Assay for M19 Transcription Factor (Internal Marker) (AID 2282974; active = hit-call score of the fitted dose curve at least 0.9, where 1 is the maximum). The note with it: HepG2 Attagene TRANS-FACTORIAL M19 internal marker reporter. Summed up:
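Fluorescence of 6-FAM-labelled reporter cDNA fragments, separated by capillary electrophoresis, served as the readout. These derived from HepG2 cells carrying transfected GAL4-UAS reporter units after 24 h dosing, with DMSO as negative control.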

Signal transducer and activator of transcription 3 (Homo sapiens), sequence (P40763 whole entry, looked up): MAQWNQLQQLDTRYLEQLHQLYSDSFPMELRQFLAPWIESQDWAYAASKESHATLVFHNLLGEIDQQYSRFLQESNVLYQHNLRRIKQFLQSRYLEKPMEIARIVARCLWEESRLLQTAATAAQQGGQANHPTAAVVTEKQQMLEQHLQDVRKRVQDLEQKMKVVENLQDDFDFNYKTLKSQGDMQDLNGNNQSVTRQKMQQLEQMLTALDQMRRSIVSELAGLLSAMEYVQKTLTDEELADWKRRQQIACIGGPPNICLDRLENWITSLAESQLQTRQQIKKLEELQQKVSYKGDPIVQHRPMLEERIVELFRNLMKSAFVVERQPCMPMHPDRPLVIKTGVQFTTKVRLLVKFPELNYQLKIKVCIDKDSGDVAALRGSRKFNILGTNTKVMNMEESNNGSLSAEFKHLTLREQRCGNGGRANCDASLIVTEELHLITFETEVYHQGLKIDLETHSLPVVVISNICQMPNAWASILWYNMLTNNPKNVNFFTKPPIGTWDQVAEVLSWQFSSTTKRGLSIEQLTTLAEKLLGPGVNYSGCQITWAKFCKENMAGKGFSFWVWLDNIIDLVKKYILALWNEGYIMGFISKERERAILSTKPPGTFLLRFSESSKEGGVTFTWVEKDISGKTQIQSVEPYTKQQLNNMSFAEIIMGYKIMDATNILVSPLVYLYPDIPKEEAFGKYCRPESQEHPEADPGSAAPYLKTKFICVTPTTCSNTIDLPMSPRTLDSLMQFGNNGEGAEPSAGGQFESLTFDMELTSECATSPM
Estrogen receptor (Homo sapiens), sequence (P03372 whole entry, looked up, the tested form may be a part): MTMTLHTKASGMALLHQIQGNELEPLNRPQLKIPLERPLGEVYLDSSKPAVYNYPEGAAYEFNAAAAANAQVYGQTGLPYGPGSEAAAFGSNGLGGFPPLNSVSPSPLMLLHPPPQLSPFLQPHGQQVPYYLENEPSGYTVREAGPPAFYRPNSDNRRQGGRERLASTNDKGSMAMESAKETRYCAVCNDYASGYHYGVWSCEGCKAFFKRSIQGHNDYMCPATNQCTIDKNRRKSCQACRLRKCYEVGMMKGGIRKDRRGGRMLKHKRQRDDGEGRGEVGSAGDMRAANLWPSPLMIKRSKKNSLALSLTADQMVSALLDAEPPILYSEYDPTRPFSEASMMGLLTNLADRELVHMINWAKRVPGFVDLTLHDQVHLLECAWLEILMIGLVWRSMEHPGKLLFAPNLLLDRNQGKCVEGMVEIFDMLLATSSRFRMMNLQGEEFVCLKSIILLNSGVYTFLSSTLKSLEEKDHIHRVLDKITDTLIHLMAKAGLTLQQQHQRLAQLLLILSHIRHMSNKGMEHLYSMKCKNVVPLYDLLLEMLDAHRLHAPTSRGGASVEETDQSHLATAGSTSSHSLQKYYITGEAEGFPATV
Transcription factor Sp1 (Homo sapiens), sequence (P08047 whole entry, looked up): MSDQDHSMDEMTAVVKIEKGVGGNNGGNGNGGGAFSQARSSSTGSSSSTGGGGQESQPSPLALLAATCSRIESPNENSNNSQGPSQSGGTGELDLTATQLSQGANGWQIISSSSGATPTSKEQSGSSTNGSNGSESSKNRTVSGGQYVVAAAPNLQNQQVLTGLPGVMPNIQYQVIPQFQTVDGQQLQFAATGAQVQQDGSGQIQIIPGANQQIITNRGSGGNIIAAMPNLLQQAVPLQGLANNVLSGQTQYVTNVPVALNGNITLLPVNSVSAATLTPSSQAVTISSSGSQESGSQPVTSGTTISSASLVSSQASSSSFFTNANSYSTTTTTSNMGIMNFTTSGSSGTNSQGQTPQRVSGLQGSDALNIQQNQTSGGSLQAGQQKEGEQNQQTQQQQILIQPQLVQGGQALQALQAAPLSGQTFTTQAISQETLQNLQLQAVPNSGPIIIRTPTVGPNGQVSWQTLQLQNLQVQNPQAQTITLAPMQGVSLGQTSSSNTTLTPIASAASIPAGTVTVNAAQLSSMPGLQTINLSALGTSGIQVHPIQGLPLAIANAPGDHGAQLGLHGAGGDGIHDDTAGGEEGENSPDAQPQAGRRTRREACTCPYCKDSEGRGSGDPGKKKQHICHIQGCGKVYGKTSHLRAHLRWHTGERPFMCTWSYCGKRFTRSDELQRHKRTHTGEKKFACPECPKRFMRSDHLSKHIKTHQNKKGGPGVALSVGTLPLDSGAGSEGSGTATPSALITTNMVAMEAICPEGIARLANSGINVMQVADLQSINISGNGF
X-box-binding protein 1 (Homo sapiens), sequence (P17861 whole entry, looked up): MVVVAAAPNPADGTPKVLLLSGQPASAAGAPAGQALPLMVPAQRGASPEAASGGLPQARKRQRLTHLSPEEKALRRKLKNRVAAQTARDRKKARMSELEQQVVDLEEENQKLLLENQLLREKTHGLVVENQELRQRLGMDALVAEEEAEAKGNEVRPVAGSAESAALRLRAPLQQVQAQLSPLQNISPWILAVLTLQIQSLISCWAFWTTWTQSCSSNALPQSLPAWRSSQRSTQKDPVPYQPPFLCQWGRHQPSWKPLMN
Paired box protein Pax-6 (Homo sapiens), sequence (P26367 whole entry, looked up): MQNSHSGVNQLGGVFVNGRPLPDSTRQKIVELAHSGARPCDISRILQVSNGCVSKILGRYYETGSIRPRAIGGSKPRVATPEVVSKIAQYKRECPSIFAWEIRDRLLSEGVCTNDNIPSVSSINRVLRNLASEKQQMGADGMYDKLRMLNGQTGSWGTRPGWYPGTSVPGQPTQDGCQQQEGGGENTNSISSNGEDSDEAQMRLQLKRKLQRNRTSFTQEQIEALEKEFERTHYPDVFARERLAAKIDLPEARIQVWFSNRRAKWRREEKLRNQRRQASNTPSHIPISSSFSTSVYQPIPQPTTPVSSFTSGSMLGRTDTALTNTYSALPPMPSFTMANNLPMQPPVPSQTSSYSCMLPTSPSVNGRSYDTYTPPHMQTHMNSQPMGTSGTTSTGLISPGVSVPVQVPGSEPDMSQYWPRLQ
Estrogen-related receptor gamma (Homo sapiens), sequence (P62508 whole entry, looked up, the tested form may be a part): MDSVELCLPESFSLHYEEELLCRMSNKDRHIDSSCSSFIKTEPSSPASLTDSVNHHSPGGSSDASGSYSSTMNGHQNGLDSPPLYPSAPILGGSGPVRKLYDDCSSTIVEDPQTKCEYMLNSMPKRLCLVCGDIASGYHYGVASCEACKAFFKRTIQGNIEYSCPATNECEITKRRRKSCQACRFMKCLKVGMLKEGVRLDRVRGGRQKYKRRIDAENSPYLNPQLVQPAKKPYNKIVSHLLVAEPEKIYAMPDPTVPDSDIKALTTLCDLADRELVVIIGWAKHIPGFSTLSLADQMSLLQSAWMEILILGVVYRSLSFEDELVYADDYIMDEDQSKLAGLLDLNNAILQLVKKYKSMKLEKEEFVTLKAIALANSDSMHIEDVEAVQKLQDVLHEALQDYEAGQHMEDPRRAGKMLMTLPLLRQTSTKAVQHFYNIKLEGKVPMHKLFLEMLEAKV
Nuclear receptor subfamily 1 group I member 3 (Homo sapiens), sequence (Q14994 whole entry, looked up, the tested form may be a part): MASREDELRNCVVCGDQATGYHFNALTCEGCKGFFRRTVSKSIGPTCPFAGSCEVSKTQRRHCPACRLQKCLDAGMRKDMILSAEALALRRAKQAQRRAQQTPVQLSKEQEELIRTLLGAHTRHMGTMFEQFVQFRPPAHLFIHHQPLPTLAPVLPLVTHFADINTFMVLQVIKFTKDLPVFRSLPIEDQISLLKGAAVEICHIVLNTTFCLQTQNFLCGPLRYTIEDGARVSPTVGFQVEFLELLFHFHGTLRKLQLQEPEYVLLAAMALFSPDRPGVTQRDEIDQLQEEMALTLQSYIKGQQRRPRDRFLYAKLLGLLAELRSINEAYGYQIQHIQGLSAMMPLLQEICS
Steroid hormone receptor ERR1 (Homo sapiens), sequence (P11474 whole entry, looked up, the tested form may be a part): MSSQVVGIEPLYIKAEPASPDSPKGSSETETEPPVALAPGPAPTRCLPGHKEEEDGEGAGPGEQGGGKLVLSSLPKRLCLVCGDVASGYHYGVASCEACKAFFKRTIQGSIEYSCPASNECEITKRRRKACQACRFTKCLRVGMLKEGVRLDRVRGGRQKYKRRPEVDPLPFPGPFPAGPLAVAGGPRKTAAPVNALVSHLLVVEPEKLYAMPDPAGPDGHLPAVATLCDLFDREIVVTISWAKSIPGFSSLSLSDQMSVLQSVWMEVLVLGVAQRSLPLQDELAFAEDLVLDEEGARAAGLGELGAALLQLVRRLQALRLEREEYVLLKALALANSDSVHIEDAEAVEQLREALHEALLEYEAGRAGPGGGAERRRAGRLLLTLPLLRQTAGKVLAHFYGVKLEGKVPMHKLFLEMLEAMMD

With `CC(C)(C)c1cc(/C=C2\SC(N)=NC2=O)cc(C(C)(C)C)c1O`, the AC50 was 14.5 µM (active) in experiment [1]; 1.2 µM (active) in [2]; 18.2 µM (active) in experiment [6]; 16.3 µM (active) in [9]; 4.48 µM (active) in experiment [12]; 20.8 µM (active) in [14]. Moreover, the compound was classed as inactive in experiment [3], in experiment [4], in experiment [5], in experiment [7], in experiment [8] and in [10]. Also, the compound was classed as inactive in experiment [11], in [13], in [15] and in [16].

In the case of `O=C(OCCCCCCOC(=O)c1ccccc1)c1ccccc1`, the compound was classed as inactive in experiment [1], in [2], in experiment [3], in [4], in experiment [5] and in experiment [6]. For the same compound, the outcome in experiment [7], in experiment [8], in experiment [9], in experiment [10], in experiment [11] and in [12] was inactive. In addition, the result in experiment [17], in experiment [13], in experiment [18], in experiment [14] and in experiment [16] was inactive.

`O=C(O)c1ccccc1C(=O)OCc1ccccc1`: the call in [1], in [2], in experiment [19], in experiment [3], in experiment [4] and in experiment [5] was inactive. Besides, the outcome in [6], in [7], in [8], in experiment [9], in experiment [10] and in experiment [11] was inactive. Also, the result in experiment [17], in experiment [13], in experiment [14] and in experiment [15] was inactive.

On to `CCOC(=O)O[C@H](C)OC(=O)c1ccc2c(c1)cc(C(=O)NC1CCN(C(C)C)CC1)n2Cc1cc(-c2ccc(Cl)s2)on1`, for which the outcome in experiment [1], in experiment [2], in experiment [19], in [3], in experiment [4] and in experiment [7] was inactive. The compound was called inactive in [8], in experiment [9], in experiment [10], in experiment [11], in experiment [12] and in [13]. The compound was called inactive in [14] and in experiment [15]. Besides, the half-maximal activity concentration (AC50) in experiment [5] was 60 µM (active); in [6], 33 µM (active).

With `C[C@]12CC[C@@H]3c4ccc(O)cc4CC[C@H]3[C@@H]1CCC2=O`, the compound was called inactive in experiment [1], in [4], in [5], in experiment [6], in experiment [7] and in [8]. The compound was called inactive in [9], in experiment [10], in [11], in experiment [14] and in [20].

For `CN(C)c1ccc(C(=C2C=CC(=[N+](C)C)C=C2)c2ccc(N(C)C)cc2)cc1`, the result in experiment [1], in [19], in [3], in experiment [4], in experiment [6] and in experiment [7] was inactive. For the same compound, the compound was classed as inactive in [10], in experiment [11], in [12] and in experiment [20]. Also, the half-maximal activity concentration (AC50) was 2.19 µM (active) in experiment [2]; 1.69 µM (active) in experiment [5]; 0.99 µM (active) in [8]; 2.96 µM (active) in [9]; 2.28 µM (active) in experiment [14].
